# Test results taken from PubChem BioAssay AID652245 (The Scripps Research Institute Molecular Screening Center, 2013).
# Among all 1,600 compounds or so, about 920 (58%) were called active.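 The calls were made as follows: active = inhibition above the primary screen's cutoff, the mean inhibition of all screened compounds plus 3 SD (cut at about 13% in these data); inactive = the rest.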 The set was probably picked from earlier hits. Not all results are given here.
# Target: Galanin receptor type 3 (Homo sapiens) (UniProt O60755)
# Assay: blockers of human galanin receptor 3 – cell-based, fluorescence, triplicate, confirmation (AID 652245);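 also: 0% = forskolin plus galanin and 100% = forskolin alone with DMSO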
# Conditions: HEK293 GalR3 CNG cAMP biosensor, membrane potential fluorescence; at 3 µM; active compounds read high
# Chain of Galanin receptor type 3 (Homo sapiens) (O60755 1-299 limits assumed): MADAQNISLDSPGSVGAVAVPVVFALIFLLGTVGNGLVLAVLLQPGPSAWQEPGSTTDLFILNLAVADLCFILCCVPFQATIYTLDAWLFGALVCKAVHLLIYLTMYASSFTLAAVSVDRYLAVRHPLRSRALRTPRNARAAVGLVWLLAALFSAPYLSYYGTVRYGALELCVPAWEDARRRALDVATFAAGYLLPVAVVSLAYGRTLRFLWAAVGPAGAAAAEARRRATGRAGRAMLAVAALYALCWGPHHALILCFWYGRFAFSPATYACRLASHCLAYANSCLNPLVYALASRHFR
row,Structure (SMILES),inhibition
1,CCCCCCCCCCCCn1ccc(=N)cc1,92.6% (active)
2,COc1ccc(-n2c(-c3ccccc3)nc3ccccc3c2=O)cc1,7.55% (inactive)
3,COC(=O)C1=C(c2cc3ccccc3s2)C[C@@H]2CC[C@H]1N2C(=O)NCc1cccc2ccccc12,-2.45% (inactive)
